From PubChem BioAssay (NCI)
Compounds without any hit were thinned out: in the full panel of roughly 83,000, 20% have a hit.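 Testing used 96-well plates and a 48-hour single-concentration exposure. Example: -40 means 40% of the starting cells died.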 Values without a mark were called inactive. Calls of active or inactive are those of the source. How the source made its calls: active means growth percent below 10; inactive means the rest.

tested on: RXF 393 renal; assay: NCI-60 one-dose screen, 48 h (100 = growth as untreated, 0 = no growth, -100 = all killed); details: 10 µM unless noted

| Compound | growth |
| --- | --- |
| CC(=O)Nc1ccc2c(c1)Cc1c(F)cccc1-2 | 99% |
| COc1ccc(-c2cncnc2N)cc1OC | 112% |
| CN(C)c1ccc2cc(-c3ccc(Cl)c(Cl)c3)c(N)nc2c1 | 63% |
| O=C(Nc1ccccn1)[C@H](O)[C@@H](O)C(=O)N1CCOCC1 | 119% |
| O=C(NC(=S)Nc1ccc(-c2nc3ccccc3[nH]2)cc1)c1ccc2ccccc2c1 | -66.3% (active) |
| CCCCCCN(CCCCCC)CC(O)c1cccc2ccc(Cl)cc12 (stereo unspecified) | 24.1% |
| Cc1ccc(S(=O)(=O)N(CC[C@@H]2C[C@H]2c2cc3ccccc3o2)C(=O)NC2CCCCC2)cc1 | 106% |
| Clc1ccc2[nH]c3c(NCCCN4CCOCC4)ncnc3c2c1 | 70.5% |
| Fc1ccc(Nc2ccc3cc(OCCCN4CCOCC4)ccc3n2)cc1F | 61.1% |
| CNC(=O)NCC1OC(n2cnc3c(NC(=O)Nc4ccccc4)ncnc32)C2OC(C)(C)OC12 (stereo unspecified) | 96.6% |
| CCN(CC)CCOC(=O)Nc1ccccc1Cl | 117% |
| N=C(N)c1ccc(-c2ccc(-c3ccc(Cl)c(Cl)c3)o2)cc1 | 60.2% |
| Cc1[nH]c(-c2nc3ccccc3[nH]2)c(C)c1C(=O)N1CCc2sccc2C1 | 101% |
| CC(C)(C)c1ccc(C(=O)Nc2sc3c(c2C(N)=O)CCC(=O)C3)cc1 | -22.4% (active) |
| Cc1nc(Nc2ccccn2)sc1C(=O)/C=C/c1ccc(Br)cc1 | 78.4% |
| C/C(=N\NC(=O)Cn1c(-c2ccc(S(C)(=O)=O)cc2)nc2cc(Cl)ccc21)c1ccc(Cl)cc1 | 79.3% |
